A selection: hits, their analogues and other compounds. The true share with any hit is near 1.4%.
KCNH2 3.1 inh: qHTS for Inhibitors of KCHN2 3.1: Mutant qHTS; Potassium voltage-gated channel subfamily H member 2, brain isoform KCNH2 3.1 (human); U2OS KCNH2 3.1, thallium flux FluxOr; hits give low values; activity change, % (tested at about 1.8 µM); 0.95% of 340,000 active; AID 720553, 2013;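 active = maximum activity change below -70%; inconclusive = maximum activity change from -70% to -50%; inactive = maximum activity change above -50%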;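 also: thallium influx rate constant from kinetic fluorescence after stimulation buffer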
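Thallium flux via FluxOr fluorescence (Red40 quencher, 45 min loading) in U2OS cells virally expressing the KCNH2 3.1 isoform (1.77 x 10^8 /mL virus, overnight at 37 C). Rate constants from 2-min kinetic reads post-stimulation, normalised to positive and negative controls.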
Glioma ERSR ind: qHTS for Inducers of the Endoplasmic Reticulum Stress Response (ERSR) in Human Glioma: qHTS | 0.02% of 420,000 active | Potency, µM, most hits filed as activators | AID 602332, 2012 | U87-MG GRP78 promoter luciferase reporter, 16 h; also: series mostly up to about 76 µM; nearly all actives have a fitted effect of over 35% in size
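ERSR induction read as luciferase luminescence (Bright-Glo, 10 min at room temperature) in stably transfected human U87-MG glioma cells exposed to compounds for 16 h, using GRP78 as sensor.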
PTHR1 ag: qHTS for PTHR1 Agonists: Primary Screen. Parathyroid hormone/parathyroid hormone-related peptide receptor (Homo sapiens), Q03431. HEK293 GP2 PTHR1 cells, GloSensor cAMP luminescence, 1 h. Potency, µM (titrated, usually from 115 µM), actives largely listed as activators. 0.075% of 410,000 active. AID 743266, 2014; also: nearly all actives have a fitted effect of over 55% in size
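HEK-293-derived GP2 cells expressing PTHR1 and a GloSensor cAMP reporter, 3,000/well, plated overnight, given luciferin plus IBMX (each 0.5 mM as added) for 1 h at 37 °C, then compound for 1 h at 37 °C. Luminescence was read after 15 min at room temperature.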
RXFP1 ag: qHTS Assay for Agonists of the Relaxin Receptor RXFP1; Potency, µM (highest dose often 57.5 µM), hits mostly activators; 0.3% of 370,000 active; HEK293T-RXFP1 cAMP TR-FRET, 30 min; response scale: percent of porcine relaxin response, buffer zero; also: nearly all actives have a fitted effect of over 60% in size
Target sequence (Q9HBX9 whole entry, looked up): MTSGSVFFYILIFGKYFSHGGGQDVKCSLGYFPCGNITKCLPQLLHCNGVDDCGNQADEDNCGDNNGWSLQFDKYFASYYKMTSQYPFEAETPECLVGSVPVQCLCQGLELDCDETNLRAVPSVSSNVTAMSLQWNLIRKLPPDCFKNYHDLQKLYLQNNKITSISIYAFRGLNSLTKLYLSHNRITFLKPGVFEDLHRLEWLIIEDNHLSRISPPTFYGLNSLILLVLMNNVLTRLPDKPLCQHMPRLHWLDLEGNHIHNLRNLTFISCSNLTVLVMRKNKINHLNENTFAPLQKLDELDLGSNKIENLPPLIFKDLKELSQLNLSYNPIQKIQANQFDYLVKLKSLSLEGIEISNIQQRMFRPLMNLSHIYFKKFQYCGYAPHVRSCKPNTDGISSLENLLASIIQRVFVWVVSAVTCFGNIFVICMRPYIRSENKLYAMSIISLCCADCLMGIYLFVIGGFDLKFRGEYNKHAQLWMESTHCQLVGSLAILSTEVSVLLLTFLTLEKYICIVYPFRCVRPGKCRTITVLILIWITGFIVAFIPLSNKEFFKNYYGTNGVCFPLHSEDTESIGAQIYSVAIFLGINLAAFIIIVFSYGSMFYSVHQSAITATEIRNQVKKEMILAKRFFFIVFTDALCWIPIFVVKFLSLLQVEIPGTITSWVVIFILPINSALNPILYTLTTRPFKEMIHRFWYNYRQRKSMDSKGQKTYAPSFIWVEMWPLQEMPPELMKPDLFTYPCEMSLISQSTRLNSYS
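Agonist response is measured as cAMP accumulation in an RXFP1-transfected HEK293T line under PDE4 inhibition. Values are scaled between buffer-only and 29 nM porcine relaxin, and EC50s come from standard Hill equation fits.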
KCNH2 WT inh: qHTS for Inhibitors of KCHN2 3.1: Wildtype qHTS. activity change, % at 1.84 µM. 0.37% of 340,000 active. Voltage-gated inwardly rectifying potassium channel KCNH2 (Homo sapiens), Q12809. U2OS, BacMam KCNH2, thallium flux FluxOr; hits give low values;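 active = maximum activity change below -70%; inconclusive = maximum activity change between -70% and -50%; inactive = maximum activity change above -50%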
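U2OS cells were transduced with wild-type KCNH2 virus (2.03 x 10^8 / mL) for 4 h at room temperature, then cultured overnight at 37 C. Thallium flux was read with FluxOr dye. Rate constants were normalized to DMSO controls.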
RXFP1 antagonist: qHTS Assay for Antagonists of the Relaxin Receptor RXFP1; HEK293-RXFP1, relaxin-stimulated cAMP HTRF, 30 min; hits give low values; activity change, negative = inhibition, % at 57.5 µM; 0.59% of 350,000 active;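 active = activity change of -60% or lower, but not beyond a set lower limit; inconclusive = change between -60% and -40%, or beyond the set limit; inactive = change above -40%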
Of the large screens only hits and unclear results are named; the others gave an inactive call. Unless noted, calls follow the shape of the dose curve; as a rule, active = well fitted curve in the direction sought with a large enough effect; inconclusive = small, poorly fitted or top-dose-only effect, or another doubt; inactive = no such curve, though single readings can be large; an effect the other way counts as inactive or inconclusive.

O=C(O/N=C\c1ccc(N2CCCCC2)c([N+](=O)[O-])c1)c1cccc(C(F)(F)F)c1	none
CC1CCn2c(nc3cc(C(=O)NCCc4ccc(Cl)cc4)ccc32)C1 (stereo unspecified)	none (no result: KCNH2 3.1 inh, KCNH2 WT inh)
CCCCNC(=O)c1ccc2c(=O)n(CCCOCC)c(=S)[nH]c2c1	none
C[C@@H]1CN([C@@H](C)CO)C(=O)c2cc(NC(=O)C3CC3)ccc2O[C@@H]1CN(C)C(=O)NC1CCCCC1	KCNH2 3.1 inh -100 (no result: RXFP1 ag, RXFP1 antagonist)
COc1ccccc1C(CCN(Cc1cccs1)C(C)=O)c1ccco1 (stereo unspecified)	KCNH2 3.1 inh -74
O=C(NCCN1CCOCC1)c1c(O)nc2ccccn2c1=O	RXFP1 antagonist -90.7
COC(=O)c1ccc(OCC2c3cc(OC)c(OC)cc3CCN2C(=O)c2ccc(OC)cc2)cc1 (stereo unspecified)	none (no result: KCNH2 3.1 inh, KCNH2 WT inh, RXFP1 antagonist)
O=C(Nc1ccnn1C1CCN(CCCc2ccccc2)CC1)c1cccc(F)c1	KCNH2 3.1 inh -104, KCNH2 WT inh -89
CC1CC[C@@]2(OC1)O[C@H]1CC3[C@@H]4C[C@@H](O)[C@@]5(O)C[C@@H](O)[C@H](O)C[C@]5(C)[C@H]4CC[C@]3(C)[C@H]1[C@@H]2C (stereo partly specified)	KCNH2 WT inh -91.8
O=C(c1cc2ccccc2oc1=O)N(Cc1ccc(F)cc1)C1CCS(=O)(=O)C1 (stereo unspecified)	none
O=C(c1cc2cc3ccc(Cl)cc3nc2o1)N1CCN(Cc2ccc3c(c2)OCO3)CC1	none (no result: RXFP1 ag)
Cc1cc(Sc2nnc(/N=C/N(C)C)s2)c2ccccc2n1	none
Cc1ccc2ccc3ccc(C)nc3c2n1	none (no result: RXFP1 antagonist)
O=C(Nc1cccc(NC(=O)c2cccc([N+](=O)[O-])c2)n1)c1cccc([N+](=O)[O-])c1	KCNH2 3.1 inh -83.8
CCOc1cc(/C=N/NC(=O)c2ccccn2)ccc1OC(=O)c1ccc(F)cc1	RXFP1 antagonist -93.3
Nn1c(SCc2cccc(F)c2)nnc1-c1cccnc1	none
O=C(c1cc(-c2ccc(Cl)cc2)n(-c2ccc(Cl)cc2)n1)N1CCOCC1	KCNH2 3.1 inh -97.6, KCNH2 WT inh -70.3
COc1ccc(NC(=O)c2cccn(CC=C(C)C)c2=O)cc1	KCNH2 3.1 inh -101.7
CCOC(=O)C1(Cc2cccc(OC)c2)CCN(Cc2ccc(OC)c(O)c2)CC1	KCNH2 3.1 inh -77
COc1cc2[nH]c(=S)n(CCCN3CCOCC3)c(=O)c2cc1OC	PTHR1 ag inconclusive, RXFP1 antagonist -68
CN(c1ncnc(N)c1[N+](=O)[O-])C1CCCCC1	none
Cc1ccc2nc(NC(=O)C3CCN(S(=O)(=O)c4cccs4)CC3)sc2c1	KCNH2 3.1 inh -80, PTHR1 ag inconclusive
COc1ccc(-c2cc(-c3cc(C)ccc3O)[nH]n2)cc1	Glioma ERSR ind inconclusive, RXFP1 antagonist -100
Cc1cccc(C)c1OCc1cc(C(=O)NCc2ccc(Cl)s2)no1	none
COc1ccc(-c2[nH]ncc2CNCCn2cccn2)c(F)c1	KCNH2 3.1 inh -137.9
O=C(NCC(c1ccco1)N1CCCC1)c1ccc(Cl)c(S(=O)(=O)N2CCc3ccccc32)c1 (stereo unspecified)	KCNH2 3.1 inh -77
COc1ccc(C(=O)C(C)[n+]2ccc(C)c3ccccc32)cc1[N+](=O)[O-] (stereo unspecified)	KCNH2 WT inh -140
CCc1cccc(OCC(=O)Nc2cc(Cl)ccc2-n2cncn2)c1	none
COc1ccc(CCn2c(=N)c(C(=O)NC3CCCCC3)cc3c(=O)n4ccccc4nc32)cc1	KCNH2 3.1 inh -86.7, KCNH2 WT inh inconclusive
CCOc1ccccc1CNCc1c(C(=O)O)n(Cc2ccccc2)c2cc(OC)ccc12	none (no result: KCNH2 3.1 inh, KCNH2 WT inh, RXFP1 antagonist)
CCCC(=O)NC(c1ccco1)c1cc(Cl)c2cccnc2c1O (stereo unspecified)	RXFP1 antagonist -66.5
CN(C)c1ccc(C(=O)c2ccc(O)cc2O)cc1	none
Cc1ccccc1Cn1c(=O)n(CCCC(=O)NCc2ccco2)c(=O)c2sccc21	none
O=C(CC1CC2CCC1C2)N1CCN(S(=O)(=O)c2ccc(F)cc2)CC1 (stereo unspecified)	KCNH2 WT inh -81.0 (no result: RXFP1 ag)
Cc1c(CN2CCC(n3nccc3NC(=O)c3cccc(F)c3)CC2)cnn1C	none (no result: KCNH2 3.1 inh)
CCOC(=O)C1(Cc2cccc(OC)c2)CCN(C/C=C/c2ccc(OC)cc2)CC1	KCNH2 3.1 inh inconclusive, RXFP1 antagonist -82
CCCCCCN1C[C@H](O)[C@@H](n2cc(C3CC3)nn2)C[C@@H]1c1ccc(OC)cc1	KCNH2 3.1 inh -117, KCNH2 WT inh inconclusive (no result: RXFP1 ag)
Cc1c(OC(C)C(=O)NCc2ccccn2)ccc2c3c(c(=O)oc12)CCC3 (stereo unspecified)	none
COc1cc2c(=O)n(CC3CCCO3)c(=O)n(CC(=O)Nc3ccccc3)c2cc1OC (stereo unspecified)	none (no result: RXFP1 antagonist)
CCc1ccc(NC(=O)CCn2c(=O)oc3ccccc32)cc1	none
O=C(NCc1ccco1)/C(=C/c1ccc(C(F)(F)F)cc1)c1nc2ccccc2[nH]1	Glioma ERSR ind inconclusive
CC(=O)c1ccc(NC(=O)C2(c3ccccc3)CCOCC2)cc1	KCNH2 3.1 inh -108
O=C1CCCN2N=C(SCC(=O)Nc3nc4ccccc4s3)SC2=N1	none (no result: KCNH2 WT inh)
C=CCn1c(C)cc(-c2csc(NCC)n2)c1C	none
N#Cc1ccccc1S(=O)(=O)N1CCN(C(=O)C2CC(=O)N(c3ccc4c(c3)OCCO4)C2)CC1 (stereo unspecified)	KCNH2 3.1 inh -75 (no result: RXFP1 ag)
CCn1c(O)c(N=NC(=O)CNC(=O)/C=C/c2ccccc2)c2ccccc21	none
COc1cc2c(c(O)c1OC)-c1c(cc(OC)c(OC)c1OC)C[C@@H](C)[C@@H](C)C2	none (no result: RXFP1 antagonist)
O=C(Nc1ccnn1C1CCN(C/C=C/c2ccccc2)CC1)c1cccc(F)c1	KCNH2 3.1 inh -99, KCNH2 WT inh -92
O=C(c1ccc(NS(=O)(=O)c2ccc3[nH]c(=O)[nH]c3c2)cc1)N1CCN(c2ccccc2O)CC1	KCNH2 3.1 inh -80
O=C(CSc1ncc2c(n1)-c1ccc(Cl)cc1N(Cc1ccccc1)S2(=O)=O)Nc1ccc(F)c(F)c1	none (no result: KCNH2 3.1 inh, KCNH2 WT inh)
Cc1noc(C)c1S(=O)(=O)N(C)C[C@H]1Oc2ccc(NC(=O)Cn3cnnn3)cc2C(=O)N([C@H](C)CO)C[C@@H]1C	none (no result: RXFP1 ag, RXFP1 antagonist)
